Measurements: PubChem BioAssay (NCI)
Compounds without any hit were thinned out: in the full panel of roughly 79,000, 15% have a hit. Cut-off read from the data, not from the text of the source: active = growth inhibition above about 70%; inactive = the rest.

Columns and labels:
[1] = NCI Yeast Anticancer Drug Screen. Data for the rad50 strain (AID 155);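 note: 0% = growth of vehicle-only cultures of the same strain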; details: S. cerevisiae rad50 strain growth inhibition; at 50.0 µM; hits give high values
How it was run: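 Inhibition values express reduced yeast growth in compound-treated cultures relative to vehicle-treated controls.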

[2] = NCI Yeast Anticancer Drug Screen. Data for the mec2-1 strain (AID 157); details: S. cerevisiae mec2-1 strain, at 50.0 µM, hits give high values
How it was run: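 Readout is yeast growth inhibition, normalised to vehicle-treated controls, in the mec2-1 strain exposed to compound.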

[3] = NCI Yeast Anticancer Drug Screen. Data for the cln2 rad14 strain (AID 165);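 note: 0% = growth equal to vehicle treated cultures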; details: S. cerevisiae cln2 rad14 strain, at 50.0 µM, hits give high values
How it was run: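 Relative to vehicle controls, growth inhibition of compound-treated cln2 rad14 yeast was recorded.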

[4] = NCI Yeast Anticancer Drug Screen. Data for the bub3 strain (AID 167); details: S. cerevisiae bub3 mutant strain, at 50.0 µM, hits give high values
How it was run: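 Steps: expose the mutant yeast strain to compound; grow alongside vehicle-treated cultures; measure growth; express inhibition against the vehicle cultures.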

[5] = NCI Yeast Anticancer Drug Screen. Data for the mlh1 rad18 strain (AID 175); details: S. cerevisiae mlh1 rad18 strain growth inhibition; at 50.0 µM; hits give high values
How it was run: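 Test agents were incubated with a yeast strain of defined genotype (DNA damage repair defect). Inhibition of growth was derived by comparison with vehicle-exposed cultures.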

[6] = NCI Yeast Anticancer Drug Screen. Data for the sgs1 mgt1 strain (AID 161);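 note: 0% = growth of cultures given vehicle only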; details: S. cerevisiae sgs1 mgt1 strain, at 50.0 µM, hits give high values
How it was run: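 Percent growth inhibition was derived by comparing compound-exposed mutant yeast with vehicle-exposed cultures. The strain carries alterations in DNA damage repair.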

Measured: growth inhibition

C1NCC2CNCC1O2
inactive: [1] 3.2% | [2] -12.4% | [3] 6.35% | [4] 7.9% | [5] -3.15%

CN=NNc1nc[nH]c1C(N)=O
inactive: [1] 23.9% | [2] 32.2% | [6] 25.2% | [4] 3.85% | [5] 40.5%

CC(C)N[C@@H]1CCC[C@H]1O
inactive: [1] 4.5% | [2] -0.1% | [3] 11.7% | [4] 4.05% | [5] -19.5%

O=c1n(CC2CO2)c2ccccc2n1CC1CS1 (stereo unspecified)
inactive: [1] -7.4% | [2] -36% | [3] -12.8% | [4] -41.4% | [5] 1.7%

O=c1c2ccc(Cl)cc2[nH]c(=S)n1-c1ccc(Cl)cc1
inactive: [1] 10.1% | [2] -9.25% | [5] 11%

O=C(CBr)OCCCS(=O)(=O)O
inactive: [1] -24.9% | [2] -34.4% | [5] -33.8%

CC1C2C=CC1C(c1c3ccc(=O)cc-3oc3cc(O)ccc13)C2C(=O)O (stereo unspecified)
inactive: [1] -4.85% | [2] 2.15% | [5] 21.4%

O=C(O)CCCC(=O)CCCC(=O)O
inactive: [1] 0.3% | [6] 22.9% | [3] 7.45% | [4] 24.6%

O=C1NC(=O)C(Cc2cccc(Cl)c2)C(=O)N1
inactive: [1] 15.1% | [6] -15.8% | [3] -8.05% | [4] 0.55% | [5] -36%

O=C(CBr)OCS(=O)(=O)O
inactive: [1] -15.2% | [2] -31.6% | [5] -6.2%

COc1ccc(S(=O)(=O)F)cc1NC(=O)c1ccc2ccccc2c1O
inactive: [1] 6.4% | [2] 7.75% | [5] 41.6%

Cc1ccc(-n2c(=S)[nH]c3ccccc3c2=O)cc1F
inactive: [1] -23.9% | [2] -25.9% | [5] -18.1%

CC(=O)[CH-]C(C)=O.CC(=O)[CH-]C(C)=O.CC(=O)[CH-]C(C)=O.[Cl-].[Hf+4]
inactive: [1] 3.85% | [2] -1.25% | [3] 21.4% | [4] -9.75% | [5] -6.35%

O=c1c2ccccc2[nH]c(=S)n1-c1cccc(Cl)c1
inactive: [1] 44.2% | [2] 16.1% | [5] 27.4%

CN1C2c3ccccc3C3C4c5ccccc5C(C31)C(C2[N+](=O)[O-])N4C (stereo unspecified)
inactive: [1] -12.8% | [2] -30.8% | [5] -13.5%

C/C=C1\CN2CCC1CC2C(O)c1ccnc2ccc(O)cc12 (stereo unspecified)
inactive: [1] -3.6% | [2] -13.7% | [5] 32.2%

CCCOP(=O)(CCl)OCCC
inactive: [1] -7.8% | [2] -5.05% | [5] 8.25%

O=C(/C=C/c1ccccc1)NCCc1cnc[nH]1
inactive: [1] 0.65% | [2] 1.55% | [5] 16.4%

Cc1cccc(-c2cc(Cl)c3cc(S(=O)(=O)F)ccc3n2)c1
inactive: [1] -1.1% | [2] -25.4% | [5] -33.4%

Cc1ccc(-n2c(=S)[nH]c3ccccc3c2=O)cc1
inactive: [1] -8.7% | [2] -7.95% | [5] -20.9%

COc1ccc(-n2c(=S)[nH]c3ccccc3c2=O)cc1
inactive: [1] -10.5% | [2] -9.7% | [5] 4.8%

CN1CCN(c2ccc(Cl)cc2)CC1
inactive: [1] -5.85% | [2] -17.6% | [5] 0.7%

C[N+]1([O-])C2CCC1CC(OC(=O)C(O)c1ccccc1)C2 (stereo unspecified)
inactive: [1] 1.45% | [2] -21.2% | [5] 3.4%

NC(=O)NNc1ccc([N+](=O)[O-])cc1[N+](=O)[O-]
inactive: [1] 12.1% | [2] -5.4% | [5] 14.8%

Clc1cccc(NC2=NCCS2)c1
inactive: [1] -7.35% | [2] -32.6% | [5] -40.8%

COc1ccc(C(=O)OC2CC3CCC(C2)N3)cc1OC (stereo unspecified)
inactive: [1] 7.25% | [2] -19.8% | [5] 22.8%

c1ccc2c(c1)O[As](O[As]1Oc3ccccc3O1)O2
inactive: [1] -4.2% | [2] 4.75% | [5] 10.2%

O=C1C(Cl)=C(Cl)C1(Cl)Cl
inactive: [1] -3.5% | [2] -20.4% | [5] -2.65%

CN(C)CCNC(=O)c1cccc(COC(=O)N(CCCl)CCCl)c1[N+](=O)[O-]
inactive: [1] 9.55% | [6] 15.8% | [3] 10.1% | [4] -9.45% | [5] 9.7%

COc1ccc(CC[N+](C)(C)C)cc1
inactive: [1] -3.85% | [2] -2.5% | [5] 32.5%

CCOC(=O)c1ccc2nc(-c3ccc(S(=O)(=O)F)cc3)cc(Cl)c2c1
inactive: [1] 12% | [2] -9.95% | [5] 23.5%

NC(=NC1CCCCCCCCCCC1)N[N+](=O)[O-]
inactive: [1] 36.1% | [2] 9.6% | [5] 12.3%
